# Avidin bead fluor: compound fluoresces at 488/530 nm on avidin beads | 220,000 compounds, 0.38% hits | AID 1775 | fluorescence (KMESF) at 10 µM | compound fluorescence 488/530 nm, flow cytometry; active compounds read high; in the data active means fluorescence above about 47
# RGS8-Gao reg: regulators of human RGS8-Galphao interaction; multiplexed bead flow cytometry, RGS8-Galphao binding; actives lie on both sides; response (percent of control binding), % at 10 µM; 220,000 compounds, 0.34% hits; in the data active means response below about 60% or above about 140%; inactive means in between;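 further: Galphao activated as the GDP aluminium fluoride complex binding bead-coupled RGS8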
# Target sequence (P09471 whole entry, looked up): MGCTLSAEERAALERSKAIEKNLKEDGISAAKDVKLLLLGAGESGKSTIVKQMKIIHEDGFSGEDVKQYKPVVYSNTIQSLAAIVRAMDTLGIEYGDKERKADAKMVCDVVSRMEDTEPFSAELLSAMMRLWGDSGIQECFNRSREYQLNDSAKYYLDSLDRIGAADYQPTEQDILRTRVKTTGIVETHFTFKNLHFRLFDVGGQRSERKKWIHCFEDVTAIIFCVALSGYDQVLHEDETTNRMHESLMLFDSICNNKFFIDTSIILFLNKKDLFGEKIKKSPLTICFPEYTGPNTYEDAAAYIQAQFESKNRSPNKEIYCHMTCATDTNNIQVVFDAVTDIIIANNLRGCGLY
# RGS4-Gao reg: human RGS4-Galphao interaction regulation | binding response (% of control), % at 10 µM | 220,000 compounds, 0.33% hits | Multiplexed bead flow cytometry, RGS4-Galphao binding; actives lie on both sides; in the data active means binding response below about 49% or above about 150%; inactive means in between;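 further: fluorescent Galphao activated with aluminum fluoride binding bead-coupled RGS4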
# RGS16-Gao: regulators of human RGS16-Galphao interaction. 220,000 compounds, 0.38% hits. AID 1441. O15492+P09471. binding response (% of control), % at 10 µM. bead-based flow cytometry RGS16-Galphao binding, fluorescence; actives lie on both sides;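 further: Galphao activated by GDP with aluminum fluoride before binding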
# RGS7-Gao reg: regulators of human RGS7-Galphao interaction. P09471. Multiplexed bead flow cytometry, RGS7-Galphao binding; actives lie on both sides. binding response (% of control), % at 10 µM. 220,000 compounds, 0.35% hits. AID 1439; in the data active means binding response below about 49% or above about 150%; inconclusive means no clear call, values can overlap the other calls; inactive means in between;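 further: fluorescent Galphao held in activated GDP-AlF4 state binding bead-coupled RGS7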
# GSH fluor: compound fluoresces at 488/530 nm on GSH beads; fluorescence (KMESF) at 10 µM; 190,000 compounds, 0.25% hits; GSH beads flow cytometry, compound fluorescence 488/530 nm; active compounds read high; AID 1776; in the data active means fluorescence above about 89;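 further: glutathione beads carrying GST-tagged Bcl family fusion proteins plus one bare bead set; values are compound well signal with DMSO vehicle wells as background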
# RGS4-Gao HTS: modulates binding between human RGS4 and Galphao; shares compounds with RGS16-Gao; multiplexed bead flow cytometry, RGS–Galpha-o binding; RGS4–Galpha-o binding response, % at 10 µM; 1,600 compounds, 99% hits; AID 1504;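 further: fluorescently labeled Galpha-o bound to GDP with aluminium fluoride binding biotinylated RGS beads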
# Avidin counter: biotin-avidin bead binding disruption counter-screen; shares compounds with RGS16-Gao; streptavidin beads, fluorescein-biotin binding, flow cytometry; inhibition, % at 10 µM; 1,700 tested, under 10 active;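 active means inhibition above 50%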;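 further: median green fluorescence of gated singlet beads compared with DMSO control wells; 0% = DMSO wells and 100% = complete loss of bead fluorescence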
# RGS8-Gao confirm: RGS8-Galphao interaction regulation, single point confirmation; bead-based flow cytometry RGS8-Galphao binding, fluorescence; actives lie on both sides; shares compounds with RGS16-Gao; 1,700 compounds, 3% hits; binding response (% of control), % at 10 µM; AID 1836; in the data active means binding response below about 72% or above about 130%; inactive means in between;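 further: Galphao activated as GDP AlF4 complex before binding bead RGS8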
# RGS7-Gao confirm: RGS7-Galphao interaction regulation, single point confirmation; shares compounds with RGS16-Gao; bead-based flow cytometry RGS7-Galphao binding; actives lie on both sides; response (percent of control binding), % at 10 µM; 1,700 compounds, 7.8% hits; in the data active means response below about 75% or above about 130%; inactive means in between;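 further: fluorescent Galphao activated with GDP and aluminum fluoride binding bead-coupled RGS7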
# RGS16-Gao single: confirmation of regulators of human RGS16-Galphao interaction | response (% of control binding), % at 10 µM | bead-based flow cytometry, RGS16-Galphao binding; actives lie on both sides | AID 1838 | shares compounds with RGS16-Gao | 1,700 compounds, 4% hits; in the data active means response below about 74% or above about 130%; inactive means in between;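 further: Galphao activated as the GDP aluminium fluoride complex binding bead-coupled RGS16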
# RGS4-Gao confirm: confirmation of regulators of human RGS4-Galphao interaction; binding response (% of control), % at 10 µM; shares compounds with RGS16-Gao; RGS4-Galphao binding, multiplexed bead flow cytometry; actives lie on both sides; 1,700 compounds, 4% hits; in the data active means binding response below about 74% or above about 130%; inactive means in between
# RGS19-Gao single: confirmation of regulators of human RGS19-Galphao interaction; shares compounds with RGS16-Gao; bead-based flow cytometry RGS19-Galphao binding; actives lie on both sides; response (percent of control binding), % at 10 µM; 1,700 compounds, 5% hits; AID 1841; in the data active means response below about 50% or above about 160%; inactive means in between;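 further: 100% = no compound control and 0% = blank background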
# Target sequence (P09471 whole entry, looked up): as above
# Target sequence (P49795 whole entry, looked up): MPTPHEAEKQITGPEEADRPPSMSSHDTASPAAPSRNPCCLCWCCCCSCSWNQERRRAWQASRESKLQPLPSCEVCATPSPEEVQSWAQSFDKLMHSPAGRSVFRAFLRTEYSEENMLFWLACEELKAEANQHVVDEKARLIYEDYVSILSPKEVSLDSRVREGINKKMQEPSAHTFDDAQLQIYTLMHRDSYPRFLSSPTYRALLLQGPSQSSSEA
# The depositor's hits bear a star; i = inactive; ? = inconclusive; nt = not tested or not shown; [ ] = remark or other dose. Most compounds without a hit are left out; they make up all but 1.2% or so of the library. Unless noted, how the calls were made is not given here.
SMILES,Avidin bead fluor,RGS8-Gao reg,RGS4-Gao reg,RGS16-Gao,RGS7-Gao reg,GSH fluor,RGS4-Gao HTS,Avidin counter,RGS8-Gao confirm,RGS7-Gao confirm,RGS16-Gao single,RGS4-Gao confirm,RGS19-Gao single
O=C(NCc1ccccc1)C1CCN(S(=O)(=O)N2CCOCC2)CC1,18,99,98,101,100,4,nt,nt,nt,nt,nt,nt,nt
O=S1(=O)[C@H]2CC3O[C@]2(C[C@@H]3c2ccc(F)cc2)CN1Cc1ccc(Cl)cc1,8,95,89,92,?,nt,nt,nt,nt,nt,nt,nt,nt
COC(=O)Cc1c(C)nc2nc(NCc3ccc(Cl)cc3)[nH]n2c1=O,86*,118,155*[activator],178*[activator],151*[activator],15,nt,2,100,100,102,100,89
COC(=O)c1cc(C(=O)NCCC(C)C)cc([N+](=O)[O-])c1,10,100,99,101,101,10,nt,nt,nt,nt,nt,nt,nt
CCCC(=O)NCn1nnc(-c2ccc(Cl)cc2)n1,50*,121,346*[activator],273*[activator],295*[activator],43,nt,0,103,103,103,103,99
Cc1cc(=S)cc(C)n1CCO,0,53*,100,0,104,24,100*,0,95,99,99,97,97
O=C(CSC(=S)N1CCCCC1)Nc1ncc2c(n1)CC(c1ccco1)CC2=O (stereo not given),7,144*[activator],181*[activator],166,?,nt,nt,0,95,95,97,94,94
CC1CC(C)CN(C(=O)/C=C/c2ccc([N+](=O)[O-])s2)C1 (stereo not given),nt,14*,18*,11*,15*,15,nt,-2,96,47*,82,58*,81
Cc1nc(Cl)c(Cl)n1CCOc1ccccc1,-2,6.8*,-14*,-7.5*,?,nt,nt,1,101,108,103,105,101
CC(N)c1ccc(Cl)cc1Cl (stereo not given),23,101,104,104,103,11,nt,nt,nt,nt,nt,nt,nt
CCOC(=O)NC1(C(F)(F)F)C(=O)NC(C)=C1C(=O)OC (stereo not given),9,101,101,107,96,8,nt,nt,nt,nt,nt,nt,nt
O=C(Nc1ccccc1Cl)c1cccc(COc2cc(Cl)ccc2Cl)c1,13,99,98,100,98,20,nt,nt,nt,nt,nt,nt,nt
Cc1ccc(N(C(=O)CS(=O)CC(=O)Nc2ccc(F)cc2)C(C(=O)NC2CCCCC2)c2ccco2)cc1 (stereo not given),20,100,101,102,104,16,nt,nt,nt,nt,nt,nt,nt
O=C(CSc1nnc(Cc2ccccc2)o1)N1CCCc2ccccc21,nt,99,93,nt,98,43,nt,-1,100,105,101,101,83
Cc1ccc(S(=O)(=O)NC2(C(F)(F)F)C(=O)Nc3c2c(=O)[nH]c(=O)n3-c2ccccc2)cc1 (stereo not given),88*,118,113,152,162*[activator],5,113*,-2,101,102,101,102,86
O=C(O)c1ccc(/C=N/N2CCN(Cc3ccc(Cl)cc3)CC2)cc1,14,148*[activator],117,262,125,12,117*,-2,98,83,93,91,83
Cc1ccc(-c2nn[nH]n2)o1,81*,102,123,105,151*[activator],10,123*,2,103,101,103,101,92
O=C(c1cc2c(s1)-c1ccccc1S(=O)(=O)C2)N1CCN(Cc2ccccc2)CC1,151*,93,132,107,276*[activator],19,132*,0,101,97,103,101,101
O=C(NNC(=O)C1CC2CCC1C2)c1sc2ccccc2c1Cl (stereo not given),94*,101,109,103,166*[activator],17,109*,-2,101,102,104,103,106
CC1CCCC(C)N1c1nnc(N)s1 (stereo not given),2,57*,53,20*,55,12,53*,0,102,102,103,104,104
CCCn1nnc(NC(=O)c2cc3ccccc3o2)n1,13,100,100,102,101,26,nt,nt,nt,nt,nt,nt,nt
O=C(/C=C/c1ccc(N2CCC(c3ccccc3)=N2)cc1)c1ccccc1,28,97,113,111,153*[activator],172*,113*,nt,nt,nt,nt,nt,nt
O=C(Nc1ccc(Cl)c(C(F)(F)F)c1)C(=O)N1CCCCC1,5,85,97,46,95,10,nt,nt,nt,nt,nt,nt,nt
CCC(C)(C)n1nnnc1CN1CCSCC1,2,125,158*[activator],-49,129,34,nt,2,102,104,100,103,96
CCOC(=O)C1CCN(S(=O)(=O)Cc2ccc(Cl)cc2)CC1,nt,nt,170*[activator],nt,164*[activator],34,nt,0,88,61*,78,77,61
O=C(CSc1nncn1-c1ccccc1)NC1CCCc2ccccc21 (stereo not given),0,69,92,23*,94,11,92*,-2,101,95,100,99,79
CN(C)C(=O)NC(Nc1ccc(Cl)cc1Cl)C(Cl)(Cl)Cl (stereo not given),7,56*,71,17*,67,18,71*,2,95,89,89,89,92
Cc1cccc(N2CN(Cc3cccnc3)CNC2=S)c1,5,104,99,105,98,9,nt,nt,nt,nt,nt,nt,nt
CCc1ccc2c(c1)cc(CN(C(=S)Nc1cccc(C)c1)C1CC1)c1nnnn12,27,101,100,98,99,10,nt,nt,nt,nt,nt,nt,nt

# Bioassay records (PubChem)
